MEKK2 WT-MEK5 – raises or lowers MEK5 binding to wildtype human MEKK2 PB1 domain | Q9Y2U5 | bead flow cytometry, Alexa488-MEK5 binding to MEKK2 WT; actives lie on both sides | binding response (% of control), % at 10 µM | hit rate 1.1% among 290,000 | AID 1531; in the data active = binding response below about 67% or above about 130%
SKN-1 inh – inhibitors of C. elegans SKN-1. AID 624304. inhibition, % at 21.8 µM. hit rate 0.49% among 360,000. C. elegans VP596 Pgst-4::GFP/RFP ratio, acrylamide-induced, 24 h;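 active = interference check ratio from 0.5 to 1.5 plus GFP to RFP signal ratio inhibition reaching or exceeding a fixed threshold, cut at about 30% in these data, passing the limit was not always enough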
CendR NRP1 mod – modulators of CendR peptide binding to human neuropilin-1. FAM-RPARPAR peptide binding to NRP-1, fluorescence polarization. hit rate 0.85% among 360,000. O14786. inhibition, % at 25 µM. AID 602438;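 active = inhibition or corrected inhibition above about 18%, plus a signal ratio from 0.5 to 1.5, limit read from the data, passing the limit was not always enough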
Target sequence (O14786 whole entry, looked up): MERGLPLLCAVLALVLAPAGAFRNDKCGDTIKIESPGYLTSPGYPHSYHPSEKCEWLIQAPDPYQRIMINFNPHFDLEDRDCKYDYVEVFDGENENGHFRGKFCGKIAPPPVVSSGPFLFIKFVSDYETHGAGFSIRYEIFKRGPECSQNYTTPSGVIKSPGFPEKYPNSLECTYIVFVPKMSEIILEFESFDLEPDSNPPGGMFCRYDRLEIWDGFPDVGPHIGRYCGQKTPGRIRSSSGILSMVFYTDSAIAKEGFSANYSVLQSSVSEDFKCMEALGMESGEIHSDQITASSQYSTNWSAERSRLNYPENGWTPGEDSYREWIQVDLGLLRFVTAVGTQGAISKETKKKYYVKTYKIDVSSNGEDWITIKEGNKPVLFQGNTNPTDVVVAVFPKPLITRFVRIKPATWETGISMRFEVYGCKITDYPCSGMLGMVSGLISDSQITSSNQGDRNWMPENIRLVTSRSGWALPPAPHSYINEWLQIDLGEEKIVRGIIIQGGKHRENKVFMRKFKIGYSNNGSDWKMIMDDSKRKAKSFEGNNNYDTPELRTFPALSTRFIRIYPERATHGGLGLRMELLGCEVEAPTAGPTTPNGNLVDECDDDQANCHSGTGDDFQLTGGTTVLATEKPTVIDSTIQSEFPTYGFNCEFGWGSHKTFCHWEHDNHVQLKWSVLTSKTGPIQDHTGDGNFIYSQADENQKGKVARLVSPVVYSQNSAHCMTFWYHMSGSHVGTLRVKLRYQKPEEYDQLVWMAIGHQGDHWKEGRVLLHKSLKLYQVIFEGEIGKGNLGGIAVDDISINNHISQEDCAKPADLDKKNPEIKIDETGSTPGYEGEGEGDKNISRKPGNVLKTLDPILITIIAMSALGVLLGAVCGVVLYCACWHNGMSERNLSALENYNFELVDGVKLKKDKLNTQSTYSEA
MEKK2mut PB1 HTS – signal of MEK5 binding to mutant human MEKK2 PB1 domain. percent response, % at 10 µM. bead flow cytometry, Alexa488-MEK5 binding to MEKK2 mutant. hit rate 0.35% among 290,000; in the data active = percent response above about 24%, passing the limit was not always enough
MEKK3 PB1 HTS – MEKK3-MEK5 PB1 interaction, increase or decrease | bead-based flow cytometry, Alexa488-MEK5 binding to MEKK3; actives lie on both sides; 0 = blocked by unlabeled MEK5, 100 = vehicle | AID 1529 | hit rate 1.4% among 290,000 | binding response (% of control), % at 10 µM | Q99759;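 active = binding response more than 3 SD above or below the average of its plate-row segment, actives on both sides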;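 note: Alexa488 bead fluorescence after subtracting the streptavidin-only scavenger bead signal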
MEKK2wt confirm – raises or lowers MEK5 binding to wildtype human MEKK2, retest | AID 1892 | bead flow cytometry, Alexa488-MEK5 binding to MEKK2 WT; actives lie on both sides | shares compounds with MEKK3 PB1 HTS | binding response (% of control), % at 10 µM | hit rate 2.4% among 5,900; in the data active = binding response below about 16% or above about 210%; inactive = in between
MEKK2mut-MEK5 – signal of MEK5 binding to mutant human MEKK2, retest; bead flow cytometry, Alexa488-MEK5 binding to MEKK2 mutant; hit rate 2% among 5,900; shares compounds with MEKK3 PB1 HTS; percent response, % at 10 µM; in the data active = percent response mostly above about 71%, no sharp cut-off; inactive = mostly below about 38%;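 note: higher means compound restores mutant binding toward wildtype level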
MEKK3-MEK5 inh – confirmation of inhibitors of MEK5 binding to human MEKK3 | shares compounds with MEKK3 PB1 HTS | bead flow cytometry, Alexa488-MEK5 binding to MEKK3; hits give low values | binding response (% of control), % at 10 µM | hit rate 1.8% among 5,900;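 active = binding response below 72% of control, or above a set upper limit, though filed actives all read lower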;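 note: 100% = DMSO only wells and 0% = binding blocked by excess unlabeled MEK5; lower values mean stronger disruption of MEK5 binding to MEKK3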
The depositor's hits bear a star; . = not tested or not shown; [ ] = remark or other dose. Only some compounds are listed: those with a hit (about 3.2% of all), similar ones and a draw of the others.

SMILES	MEKK2 WT-MEK5	SKN-1 inh	CendR NRP1 mod	MEKK2mut PB1 HTS	MEKK3 PB1 HTS	MEKK2wt confirm	MEKK2mut-MEK5	MEKK3-MEK5 inh
CCCCCCCOC(=O)C[N+](C)(C)CCOC1CC2CCC1(C)C2(C)C (stereo not drawn)	163*	2	5	38	100	186	49	111
COc1ccc(C2C3=C(CC(C)(C)CC3=O)Nc3c2c(=O)n(C)c(=O)n3C)cc1OC (stereo not drawn)	119	-14	4	1	128*	108	1	104
COCc1[nH]nc2c1C1(C(=O)N(C)c3ccccc31)C(C#N)=C(N)O2 (stereo not drawn)	79	15	5	-5	79*[inhibitor]	106	4	103
CCOC(=O)CN(c1sc(C)c(C)c1C(=O)OCC)S(=O)(=O)c1ccc(C)cc1	.	-10	15	.	.	.	.	.
C/C(=N\NC(=O)c1cccc([N+](=O)[O-])c1)c1ccncc1	55	3	-1	-17	49*[inhibitor]	103	2	103
CC[N+](C)(C)CC/C=C1/c2ccccc2Sc2ccc(Cl)cc21	111	7	-13	5	104	.	.	.
COc1ccc(-n2nnnc2SC(C)C(N)=O)cc1 (stereo not drawn)	110	4	-3	6	106	.	.	.
O=c1cc(-c2ccccc2F)oc2ccccc12	103	-7	-1	4	99	.	.	.
COc1ccccc1C(=O)NCCCNC(=O)c1cnccn1	103	7	17	1	106	.	.	.
c1ccc(OCCOCCOc2ccccc2)cc1	.	21	13	.	.	.	.	.
COc1ccc(OCC(=O)Nc2nc3c(s2)CCCC3)cc1	111	-4	2	5	104	.	.	.
O=C(NCc1ccccc1)c1cc(C2COCCN2C(=O)CCc2ccccc2)on1 (stereo not drawn)	.	-5	17	.	.	.	.	.
COC(=O)C1=C(C)NC(=O)NC1c1ccc(-c2ccc(Cl)cc2)o1 (stereo not drawn)	4.0*[inhibitor]	-16	-18	-1	94	108	6	108
O=C(Nc1nc2ccccc2[nH]1)c1ccccc1	21*[inhibitor]	4	-5	-23	13*[inhibitor]	103	1	102
CN(C)CCCN(C(=O)c1ccc(C(=O)c2ccccc2)cc1)c1nc2cc3c(cc2s1)OCCO3	166*	7	0	27*	107	155	23	107
CCCCCc1cc(=O)oc2c(C(CCN3CCCC(C)C3)c3ccc(N(C)C)cc3)c(OC)cc(OC)c12 (stereo not drawn)	149*	-9	10	50*	116	178	39	110
COc1cccc(C2=NO[C@@H]3C(=O)N(c4ccc5c(c4)OCCO5)C(=O)[C@H]23)c1OC	98	17	-19	0	99	.	.	.
CC(=O)c1ccc(N2CCN(C(=S)Nc3ccc(Oc4ccccc4)cc3)CC2)cc1	105	26	8	-2	107	.	.	.
O=C(NCc1cnc2ccccn12)C1CCC(=O)N(Cc2ccccc2F)C1 (stereo not drawn)	105	-1	6	2	102	.	.	.
CCOC(=O)C(C)Sc1nc(=O)n2cc(C)ccc2n1 (stereo not drawn)	54	2	-1	-15	45*[inhibitor]	117	7	103
CCN(Cc1ccccc1)S(=O)(=O)c1ccc(C(=O)N(CCCN(C)C)c2nc3cc4c(cc3s2)OCO4)cc1	202*	9	-5	39*	107	203	56	106
CN1CCN(c2ccc(Cl)cc2NC(=O)c2ccc(S(=O)(=O)N(C)C)cc2)CC1	136*	9	-4	15	109	114	10	100
Cc1nnc(SCC(=O)NNC(=O)c2ccc(Br)cc2)n1C	717*	11	9	557*	123	103	0	100
Cc1ccc(-c2ccc(/C=C(\C#N)C(=O)Nc3cc(C)nn3-c3ccccc3)o2)cc1	77	.	.	0	91	.	.	.
CNc1nc(-c2c[nH]c3ccccc23)cs1	-4.0*[inhibitor]	-18	-14	2	94	-5.0*[inhibitor]	-5	91

Screening data from PubChem BioAssay.
